Results published in PubChem BioAssay AID1209 (Sanford-Burnham Center for Chemical Genomics, 2008).
The whole screen tested about 190,000 compounds, of which about 810 (0.43%) were called active. This is one part of a sample in which actives are shown more often than they occur. Values without a mark were called inactive. No stated cut-off is given here; in the data, active means inhibition above about 50%; inactive means the rest.

molecular target: Mannose-6-phosphate isomerase (Homo sapiens) (UniProt P34949); assay: MPI enzyme activity inhibition – biochemical, fluorescence intensity, coupled assay, primary screen (AID 1209); settings: purified PMI enzyme, at 20 µM, stronger effect = higher value;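 further: plate controls were DMSO vehicle for no effect and wells lacking substrate for full effect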
Sequence (P34949 whole entry, looked up): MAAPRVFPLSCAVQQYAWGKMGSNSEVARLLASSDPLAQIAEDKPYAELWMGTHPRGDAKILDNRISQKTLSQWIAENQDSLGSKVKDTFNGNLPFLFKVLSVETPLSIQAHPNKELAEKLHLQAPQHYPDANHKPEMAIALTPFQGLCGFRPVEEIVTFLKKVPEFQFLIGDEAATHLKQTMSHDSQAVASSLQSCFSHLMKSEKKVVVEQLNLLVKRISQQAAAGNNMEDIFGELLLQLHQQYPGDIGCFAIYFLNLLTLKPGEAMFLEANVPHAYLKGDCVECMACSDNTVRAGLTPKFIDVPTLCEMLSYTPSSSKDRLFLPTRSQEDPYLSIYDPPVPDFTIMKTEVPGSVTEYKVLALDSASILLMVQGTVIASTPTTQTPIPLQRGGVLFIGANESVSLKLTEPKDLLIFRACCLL

Structure (SMILES)	inhibition
Cc1ccc2cc(CN(CC3CCCO3)C(=S)NCc3ccco3)c(=O)[nH]c2c1 (stereo not given)	54.6% (active)
CCn1nc(CC(=O)Nc2nnc(CC(=O)N3CCOCC3)s2)c2ccccc2c1=O	5.5%
C/C(=N\NC(=O)Cc1ccccc1)c1cccs1	9.1%
OCc1c(Cl)nc2ccccn12	-8.7%
CC(=O)Nc1ccc(S(=O)(=O)NNC(=O)COc2ccc(C)cc2)cc1	0.9%
COc1cccc(NC(=S)/C(=C(\[O-])c2ccc([N+](=O)[O-])cc2)[n+]2ccccc2)c1	-1.1%
O=C(/C=C/c1c(Cl)cccc1Cl)NCCc1ccccc1	-10%
CCOC(=O)CSc1nc2sccc2c(=O)[nH]1	2.3%
CCc1nnc(NC(=O)c2ccc(S(=O)(=O)N3CCN(Cc4ccccc4)CC3)cc2)s1	-1.5%
COc1ccc(S(=O)(=O)/N=C2/C=CC(=O)C(C)=C2C)cc1	14.5%
CC(=O)Nc1ccc(S(=O)(=O)Nc2ccc(C)c([N+](=O)[O-])c2)cc1	114% (active)
C=CCN1C(=O)N/C(=C/c2ccccc2OCC(=O)Nc2ccc(F)cc2)C1=O	2.1%
O=C(NCc1ccccc1)c1sc(=S)n2c1[nH]c(=O)c1ccccc12	4.9%
CC1CCc2c(sc(NC(=O)Cn3nc(C(F)(F)F)c4c3CCCCC4)c2C#N)C1 (stereo not given)	-0.9%
COc1ccc(/C=N/N(Cc2ccccc2)c2ccccc2)cc1O	16.7%
CC(=O)Nc1cccc(C(=O)O)n1	6.7%
CC1OC(OCC2OC(Oc3c(-c4ccc(O)cc4)oc4cc(O)cc(O)c4c3=O)C(O)C(O)C2O)C(O)C(O)C1O (stereo not given)	4.8%
Cc1cc(=O)[nH]c(Nc2cccc(C(F)(F)F)c2)n1	-10.3%
S=C(Nc1ccccc1)Nn1cnnc1	48.4%
COc1ccc(NC(=O)C(c2ccccc2)N(C)C(=O)CNC(C)=O)cc1 (stereo not given)	-1.1%
Clc1nssc1=Nc1ccc(Br)cc1	81.6% (active)
CCN(CC)CCOC(=O)c1c(C)oc2ccc(O)cc12	81.6% (active)
FC(F)Oc1ccc(NC(=S)Nn2cnnc2)cc1	55.2% (active)
Cc1sc(NC(=O)COc2ccccc2)c(C#N)c1-c1ccccc1	4.5%
CCn1c(C)c(CS(=O)(=O)c2ccccc2)[nH]c1=O	85.5% (active)

Structure (SMILES)	inhibition
O=C(NCc1ccncc1)Nc1cc(Cl)ccc1Cl	8.5%
COc1ccc(N=C2SCC(=O)N2Cc2ccccc2)cc1	-10.8%
CN(C)C(=S)Nn1c(-c2ccccc2)nc2ccccc2c1=O	4.8%
COc1cc(NC(=S)Nc2cccnc2)cc(OC)c1	55.4% (active)
Cc1ccc2nc(N(CCCN(C)C)C(=O)COc3ccc(Cl)cc3)sc2c1	-9.9%
COc1ccc(NS(=O)(=O)c2ccc(OCC(=O)N3CCOCC3)cc2)cc1	10.6%
O=C(C1CCN(Cc2ccccc2)CC1)N1CCCC1	-5.2%
FC(F)(F)c1ccccc1NC(=S)Nc1cccc2cnccc12	5.4%
Cc1c(Nc2cc(N3CCCC(C)C3)c3nonc3c2[N+](=O)[O-])c(=O)n(-c2ccccc2)n1C (stereo not given)	45.8%
FC(F)(F)c1cnc(/C=C/Nc2ccccc2Cl)c(Cl)c1	12.3%
CC(=O)NC1C(=O)N=C(SCC(=O)NC2CCCCC2)NC1=O (stereo not given)	-8.4%
CCCCNc1cc(NC(C)=O)cc2cc(OC)c(OC)cc12	53.3% (active)
COC(=O)C1CCN(C2CC(=O)N(c3cc(C)cc(C)c3)C2=O)CC1 (stereo not given)	-1.3%
Cc1cc(OCC(=O)NCc2ccncc2)ccc1Cl	1%
COc1cc(/C=C2\CC/C(=C\c3cc(OC)c(OC)c(OC)c3)C2=O)cc(OC)c1OC	4.2%
C/C=C(\C)C(=O)NCCN1C2=NC[C@H](C(C)C)N2C[C@H]1Cc1ccc(O)cc1	1.5%
Oc1ccccc1C1=Nc2ncnn2C(c2ccccc2)C1 (stereo not given)	-40.5%
Cc1nccn1CC(=O)N/N=C/c1cccc(O)c1	7.9%
CCOC(=O)c1c(C)oc2c1c(C(c1cccnc1)N1CCCCC1)c(O)c1ccccc12 (stereo not given)	28.2%
COc1ccc(S(=O)(=O)n2nc(OC(C)=O)cc2N)cc1	-1.2%
Cc1cc(C(=O)N/N=C/c2cc(N=Nc3ccccc3)ccc2O)n[nH]1	4.9%
CCc1cc(N2CCOCC2)cc2c1[nH]c1ccccc12	55.4% (active)
Cc1cc(C)c(S(=O)(=O)Nc2ccc(O)c(Sc3ncn[nH]3)c2)c(C)c1	6.8%
Cc1ccc(NC(=S)N(CCCN2CCOCC2)Cc2ccco2)cc1	-2%
COc1ccccc1NS(=O)(=O)c1cc(NC(=O)c2ccc(=O)[nH]c2)ccc1N1CCOCC1	0.7%

Structure (SMILES)	inhibition
CC(C)CC(c1nnnn1Cc1ccc2c(c1)OCO2)N1CCC(C(N)=O)CC1 (stereo not given)	7.2%
CC1(C)C/C(=N\O)c2cc3c(nc2C1)CCCC3	-3%
Oc1cccc(/C=N/NC(=S)NCCN2CCOCC2)c1O	66.9% (active)
O=C(/C=C/c1ccccc1)Nc1cccc(S(=O)(=O)Nc2ccccc2F)c1	66.1% (active)
CCN1CCN(CCCNC(=O)C(=O)c2c(C)[nH]c3ccccc23)CC1	-6.7%
Cc1nnc(N/N=C\c2ccc(-c3ccccc3[N+](=O)[O-])o2)n1N	57.8% (active)
C=CCSc1nnc(C)n1-c1ccc(Cl)cc1	21.9%
O=S(=O)(/C=C/c1ccccc1)N1CCN(Cc2ccccc2)CC1	-1.6%
O=C(CNCc1ccc(F)cc1)Nc1ccccc1[N+](=O)[O-]	5%
COc1ccc(-c2csc(NC(=O)Cc3cccc4ccccc34)c2C(=O)O)cc1	-0.1%
COC(=O)c1ccc(C)c(NC(=O)CCc2ccc(OC)cc2)c1	11.9%
CCOC(=O)N1CCN(S(=O)(=O)c2cccc3cccnc23)CC1	-9.6%
O=C(/C=C/c1ccc(O)c(O)c1)c1ccc(S(=O)(=O)N2CCCCCC2)cc1	66% (active)
CC(=O)Nc1ccc(Nc2cc(N3CCOCC3)c3nonc3c2[N+](=O)[O-])cc1	-2.7%
COc1ccccc1-n1c(SCC(=O)NC2CCS(=O)(=O)C2)nc2cc([N+](=O)[O-])ccc21 (stereo not given)	5.5%
Cc1cc(=O)c2cc(Br)ccc2[nH]1	0.3%
CC1CCCN(CCC(=O)Nc2ccc(Br)cc2)C1 (stereo not given)	-13.4%
Cc1ccc(-c2nnc(N3CCN(c4ccccn4)CC3)c3ccccc23)cc1	10.5%
CN(C)/N=C/c1c(O)ccc2ccccc12	31.9%
COc1ccc(/C=N/Nc2cc(N3CCCC3)nc(N3CCCC3)n2)cc1	32%
Cc1sc(/N=C/c2ccccc2O)c(C#N)c1C	0.9%
O=C(NCCc1c[nH]c2ccccc12)c1cccc(S(=O)(=O)Nc2ccccc2Cl)c1	20.2%
Cc1c(Cc2ccc3c(c2)OCO3)sc(NC(=O)c2cccc3ccccc23)c1C(N)=O	56.7% (active)
Cc1nnc(Sc2cc(NCCCO)c([N+](=O)[O-])c3nonc23)s1	31.1%
COc1ccc(N2CCC(CNC(=S)Nc3cccc(OC)c3)C2)cc1 (stereo not given)	29.7%

Structure (SMILES)	inhibition
COc1ccc(OC)c(C(=O)COC(=O)c2cc(C)oc2C)c1	-24.4%
Cc1cccc(C)c1NC(=O)C1(N(Cc2ccco2)C(=O)Cn2nnnc2N)CCCCC1	4.1%
CC(=O)c1c(O)c(C)c(-c2ccccc2)n(-c2ccccc2)c1=O	2.2%
COc1ccc(C2CC(C(F)(F)F)n3nc(C(=O)NCCCn4ccnc4)cc3N2)cc1OC (stereo not given)	41.3%
Cc1cc(=O)n2cccc(O)c2n1	71% (active)
Cc1noc(C)c1COc1ccc(C(=O)OCC(=O)NCc2ccccc2Cl)cc1	22.4%
CC[n+]1ccc(/C=C/c2ccc(N(C)C)cc2)c2ccccc21	1%
COc1ccc(OC)c(N=C2C(=O)Nc3ccccc32)c1	16.4%
O=C(O)[C@@H]1CSC2(CCSC2)N1 (stereo not given in full)	-0.6%
CN(C)c1ccc(/C=C/C=N/Nc2nc(N3CCOCC3)nc(N3CCOCC3)n2)cc1	7.3%
CC(=O)Nc1cccc(Oc2ncnc3scc(-c4ccc(C(C)C)cc4)c23)c1	12.9%
COCc1[nH]nc2c1C(c1ccc(OC)c(OC)c1)C(C#N)=C(N)O2 (stereo not given)	2%
O=C1CSC(=Nc2ccccc2)N1Cc1ccccc1	6.4%
CCN(CC)S(=O)(=O)c1ccc(NC2c3ccccc3C(=O)N2CCN2CCOCC2)cc1 (stereo not given)	18.5%
Cn1c(=O)c2c(nc(NC3CCCCC3)n2CC(=O)C23CC4CC(CC(C4)C2)C3)n(C)c1=O	1.2%
COC(=O)c1sc(=S)n(-c2cc(F)ccc2F)c1N	55.8% (active)
C#CCNc1cc(-c2ccccc2)nc2ncnn12	-2.5%
Cc1csc(=Nc2c(C)n(C)n(-c3ccccc3)c2=O)n1-c1ccccc1	1.6%
Cn1cccc1C(=O)NC(=O)COC(=O)c1ccccc1O	9.4%
CC1=C(C)/C(=N/OC(=O)c2cccc([N+](=O)[O-])c2)C=CC1=O	4.4%
Nc1cc(-c2ccncc2)c[nH]c1=O	50.4% (active)
O=C(CSc1n[nH]c(-c2ccncc2)n1)NC1CCS(=O)(=O)C1 (stereo not given)	77.1% (active)
CC[n+]1ccc(C)c2cc(P(=O)(c3ccccc3)c3ccccc3)ccc21	-16%
Cc1ccc2[nH]c3c(c2c1)CCc1cn[nH]c1-3	69.4% (active)
Cc1ccc(S(=O)(=O)NCC(=O)N2CCCC2)cc1	-10.6%
